The values that follow come from PubChem BioAssay (Tox21).

Results filed as inconclusive are left out. A call without a number means that no potency is given here. Unmarked numbers belong to inactive results. Calls of active or inactive are those of the source. The call rests on the fitted dose curve; in most records, active means well fitted curve in the direction sought with a large enough effect in the repeat runs; inconclusive means weak or mixed curves; inactive means no such curve, though single readings can be large; an effect the other way counts as inactive or inconclusive.

One assay can be described thus: qHTS assay to identify small molecule antagonists of the retinoid acid receptor (RAR) signaling pathway - cell viability counter screen (AID 1159551). Further: nearly all actives have a fitted effect of over 35% in size. The settings on record: C3RL4 cells viability, ATP luminescence (CellTiter-Glo), 6 h; series mostly up to 92.4 µM. Put shortly: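 Cells (C3RL4) are plated, incubated overnight, dosed with compound in DMSO, then given retinol at 1 uM final. After 6 h at 37 C, CellTiter-Glo is added and luminescence read following 30 min at room temperature.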
Background: Quantitative high-throughput screening tests each substance at several concentrations.
Take `Cc1ccc2ccccc2c1`: the Potency entry was “inactive”. With `CC(=O)[C@H]1CC[C@H]2[C@@H]3CC[C@H]4C[C@](C)(O)CC[C@]4(C)[C@H]3CC[C@]12C`, the Potency entry was “inactive”. Consider `CCCCN(N=O)C(=N)N[N+](=O)[O-]`, for which the Potency result was “inactive”. Turning to `O=[N+]([O-])c1ccc(F)c([N+](=O)[O-])c1`, the Potency result is “inactive”. Consider `Clc1cccc2ccccc12`, for which the Potency entry is “inactive”. In the case of `C=CCC1([C@H](C)CCC)C(=O)NC(=O)NC1=O`, the Potency entry was “inactive”. For `Cc1ccc(N)cc1C`, the Potency result was “inactive”. In the case of `CC(Cl)C(C)Cl` (stereo not given), the Potency result is “inactive”.

For `O=S(=O)(Cl)c1ccccc1`, the Potency result is “inactive”. With `N#Cc1ccc(Cl)cc1`, the Potency entry was “inactive”. On to `O=S(=O)(O)C(F)(F)C(F)(F)C(F)(F)C(F)(F)F`, for which the Potency result is “inactive”. The same measure, in the same setting: as for `CC1(C)[C@H](C=C(Cl)Cl)[C@@H]1C(=O)O[C@@H](C#N)c1cccc(Oc2ccccc2)c1`, the entry is “inactive”.

For `NCC(CC(=O)O)c1ccc(Cl)cc1` (stereo not given), the activity change, negative = cytotoxicity is -0.97% [at 0.349 µM]. As for `C=CC(=O)NCNC(=O)C=C`, the Potency result is “inactive”. Turning to `CC(C)=CCOc1c2occc2cc2ccc(=O)oc12`, the Potency entry is “inactive”. In the case of `CCOP(=O)(OCC)SCCSCC`, the Potency result was “inactive”. Turning to `CC1CC(CC2CCC(N)C(C)C2)CCC1N` (stereo not given), the Potency result was “inactive”. With `COc1cc(Cl)c(OC)cc1Cl`, the Potency result is “inactive”.

As to `COC(=O)c1cncn1C(C)c1ccccc1` (stereo not given), the Potency result is “inactive”. For the molecule `CC(c1ccc(O)cc1)(c1ccc(O)cc1)c1ccc(O)cc1`, the Potency entry is “inactive”. Take `Oc1ccc(Cl)c(Cl)c1Cl`: the Potency entry was “inactive”. As for `c1ccc(C2CC2)c(OCC2=NCCN2)c1`, the Potency entry is “inactive”. In the case of `C=C(C#N)CCC#N`, the Potency entry was “inactive”.

As for `COP(=O)(OC)O/C(=C/Cl)c1cc(Cl)c(Cl)cc1Cl`, the Potency entry was “inactive”. Turning to `CCOC(=O)C(Cl)C(C)=O` (stereo not given), the Potency entry is “inactive”. On the same count and under the same terms, as for `O=C(O)C(F)(F)C(F)(F)C(F)(F)C(F)(F)C(F)(F)C(F)(F)C(F)(F)C(F)(F)C(F)(F)F`, the entry is “inactive”.

For the molecule `CC(Cl)Cl`, the Potency entry was “inactive”. Regarding `Cc1ccccc1CCl`, the Potency result was “inactive”. Regarding `CCOP(=O)(OCC)Oc1ccc([N+](=O)[O-])cc1`, the Potency result is “inactive”. Regarding `O=[N+]([O-])c1cc(C(F)(F)F)cc([N+](=O)[O-])c1Cl`, the Potency entry is “inactive”.

The next assay in a line: qHTS assay to identify small molecule antagonists of the retinoic acid receptor (RAR) signaling pathway (AID 1159552; further: nearly all actives have a fitted effect of over 50% in size; further: potency means the concentration at half of the fitted maximal effect). The settings on record: C3RL4 RARE luciferase reporter, retinol-stimulated, 6 h; series mostly up to 92.4 µM. Put shortly:
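C3RL4 RARE-luc cells, overnight plating; retinol 1 uM final added right after compound; 6 hr 37 C; luciferase read at 30 min RT.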
In the case of `O=[N+]([O-])c1ccc(F)c([N+](=O)[O-])c1`, the Potency result was “inactive”. For `C=CCC1([C@H](C)CCC)C(=O)NC(=O)NC1=O`, the Potency entry is “inactive”. As for `Cc1ccc(N)cc1C`, the Potency entry was “inactive”. As for `CC(Cl)C(C)Cl` (stereo not given), the Potency result was “inactive”. For the molecule `O=S(=O)(Cl)c1ccccc1`, the Potency entry was “inactive”. On to `N#Cc1ccc(Cl)cc1`, for which the Potency result is “inactive”.

On to `O=S(=O)(O)C(F)(F)C(F)(F)C(F)(F)C(F)(F)F`, for which the Potency is 18.3 µM (active).

As for `CC1(C)[C@H](C=C(Cl)Cl)[C@@H]1C(=O)O[C@@H](C#N)c1cccc(Oc2ccccc2)c1`, the Potency entry is “inactive”. Take `Cl/C=C\Cl`: the Potency result was “inactive”. In the case of `CC(C)=CCOc1c2occc2cc2ccc(=O)oc12`, the Potency entry is “inactive”.

Take `CCOP(=O)(OCC)SCCSCC`: the Potency entry is “inactive”.

For the molecule `CCBr`, the Potency result is “inactive”. Consider `COc1cc(Cl)c(OC)cc1Cl`, for which the Potency entry was “inactive”. Still for that read-out and setting: as for `COC(=O)c1cncn1C(C)c1ccccc1` (stereo not given), the entry is “inactive”.

As for `CC(c1ccc(O)cc1)(c1ccc(O)cc1)c1ccc(O)cc1`, the Potency was 61.1 µM (active). On the same count and under the same terms, as for `Oc1ccc(Cl)c(Cl)c1Cl`, the figure is 63.4 µM (active); as for `c1ccc(C2CC2)c(OCC2=NCCN2)c1`, “inactive”; as for `C=C(C#N)CCC#N`, “inactive”. For the molecule `COP(=O)(OC)O/C(=C/Cl)c1cc(Cl)c(Cl)cc1Cl`, the Potency is 57.5 µM (active). For `CCOC(=O)C(Cl)C(C)=O` (stereo not given), the Potency result was “inactive”.

In the case of `CC(Cl)Cl`, the Potency result is “inactive”. Still for that read-out and setting: the entry for `Cc1ccccc1CCl` is “inactive”; for `CCOP(=O)(OCC)Oc1ccc([N+](=O)[O-])cc1` it is “inactive”. As for `O=[N+]([O-])c1cc(C(F)(F)F)cc([N+](=O)[O-])c1Cl`, the Potency result is “inactive”. On the same count and under the same terms, the entry for `C=CC(=O)OCC(C)O` (stereo not given) is “inactive”.
